In PubChem BioAssay AID1159580 (chemical genetic matrix, 2015):
The campaign covered roughly 5,500 compounds. About 2,000 (36%) were called active. Roughly 18% stayed inconclusive and do not appear here. Cut-off read from the data, not from the text of the source: active = normalized growth mostly below about 0.91 (no sharp cut-off); inconclusive = no clear call, values can overlap the other calls; inactive = mostly above about 0.92. Some of the results follow.

Experiment: chemical genetic growth profiling, strain panel (AID 1159580);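 note: tested at 20 µM; growth read once vehicle control cultures reached saturation at 30 °C; 1 = growth at the plate median or of vehicle wells; lower values mean less growth of the strain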
Details: growth OD

Measured: normalized growth

COc1cc([C@@H]2c3cc4c(cc3[C@H](OC(C)=O)[C@H]3COC(=O)[C@H]23)OCO4)cc(OC)c1OC
inactive: S. cerevisiae deletion strains, locus YJR066W, strain TOR1, hits give low values 0.932 | S. cerevisiae deletion strains, locus YKL009W, strain mrt4, hits give low values 0.972 | S. cerevisiae deletion strains, locus YKL068W, hits give low values 0.988 | S. cerevisiae deletion strains, locus YKL085W, strain MDH1 (second series), hits give low values 1 | S. cerevisiae deletion strains, locus YKL085W, strain MDH1, hits give low values 1 | S. cerevisiae deletion strains, locus YKL160W, strain elf1, hits give low values 0.999 | S. cerevisiae deletion strains, locus YKL190W, strain CNB1, hits give low values 1 | S. cerevisiae deletion strains, locus YKR001C, strain vps1, hits give low values 0.976 | S. cerevisiae deletion strains, locus YKR026C, strain gcn3, hits give low values 1.01 | S. cerevisiae deletion strains, locus YKR091W, strain srl3, hits give low values 1.01 | S. cerevisiae deletion strains, locus YLL001W, strain dnm1, hits give low values 1 | S. cerevisiae deletion strains, locus YLL026W, hits give low values 1.01 | S. cerevisiae deletion strains, locus YLL041C, strain sdh2, hits give low values 1.01 | S. cerevisiae deletion strains, locus YLR027C, strain aat2, hits give low values 1 | S. cerevisiae deletion strains, locus YLR039C, strain RIC1, hits give low values 0.954 | S. cerevisiae deletion strains, locus YLR058C, strain SHM2, hits give low values 0.998 | S. cerevisiae deletion strains, locus YLR102C, strain apc9, hits give low values 0.974 | S. cerevisiae deletion strains, locus YLR113W, strain HOG1, hits give low values 1.07 | S. cerevisiae deletion strains, locus YLR221C, strain rsa3, hits give low values 1.01 | S. cerevisiae deletion strains, locus YLR258W, strain gsy2, hits give low values 0.997 | S. cerevisiae deletion strains, locus YLR262C, strain YPT6 (second series), hits give low values 0.914 | S. cerevisiae deletion strains, locus YLR262C, strain YPT6, hits give low values 0.933 | S. cerevisiae deletion strains, locus YLR268W, strain sec22, hits give low values 0.984 | S. cerevisiae deletion strains, locus YLR320W, strain mms22, hits give low values 1 | S. cerevisiae deletion strains, locus YLR330W, strain CHS5, hits give low values 0.994 | S. cerevisiae deletion strains, locus YLR342W, strain FKS1 (second series), hits give low values 0.995 | S. cerevisiae deletion strains, locus YLR342W, strain FKS1, hits give low values 1.01 | S. cerevisiae deletion strains, locus YLR357W, strain rsc2, hits give low values 1.06 | S. cerevisiae deletion strains, locus YLR370C, strain arc18, hits give low values 1.01 | S. cerevisiae deletion strains, locus YLR371W, strain rom2, hits give low values 0.992 | S. cerevisiae deletion strains, locus YLR384C, strain iki3, hits give low values 1.02 | S. cerevisiae deletion strains, locus YLR418C, strain cdc73, hits give low values 0.971 | S. cerevisiae deletion strains, locus YML016C, strain PPZ1, hits give low values 0.997 | S. cerevisiae deletion strains, locus YML032C, strain rad52, hits give low values 0.97 | S. cerevisiae deletion strains, locus YML120C, strain ndi1, hits give low values 1 | S. cerevisiae deletion strains, locus YML124C, strain tub3, hits give low values 0.984 | S. cerevisiae deletion strains, locus YMR058W, strain fet3, hits give low values 1.01 | S. cerevisiae deletion strains, locus YMR078C, strain ctf18, hits give low values 0.99 | S. cerevisiae deletion strains, locus YMR125W, strain sto1, hits give low values 1.01 | S. cerevisiae deletion strains, locus YMR129W, hits give low values 1 | S. cerevisiae deletion strains, locus YMR205C, strain PFK2, hits give low values 1.02 | S. cerevisiae deletion strains, locus YMR223W, strain ubp8, hits give low values 0.974 | S. cerevisiae deletion strains, locus YMR231W, strain pep5, hits give low values 0.997 | S. cerevisiae deletion strains, locus YMR307W, strain GAS1, hits give low values 1.02 | S. cerevisiae deletion strains, locus YNL067W, strain RPL9B, hits give low values 1.01 | S. cerevisiae deletion strains, locus YNL071W, strain lat1, hits give low values 1.01 | S. cerevisiae deletion strains, locus YNL128W, strain TEP1, hits give low values 0.992 | S. cerevisiae deletion strains, locus YNL183C, strain NPR1, hits give low values 0.993 | S. cerevisiae deletion strains, locus YNL209W, strain ssb2, hits give low values 0.996 | S. cerevisiae deletion strains, locus YNL233W, strain BNI4, hits give low values 0.997 | S. cerevisiae deletion strains, locus YNL248C, strain rpa49, hits give low values 1.01 | S. cerevisiae deletion strains, locus YNL250W, strain rad50, hits give low values 0.985 | S. cerevisiae deletion strains, locus YNL271C, strain bni1, hits give low values 0.983 | S. cerevisiae deletion strains, locus YNL298W, strain CLA4, hits give low values 0.997 | S. cerevisiae deletion strains, locus YNL307C, strain MCK1, hits give low values 0.98 | S. cerevisiae deletion strains, locus YNL322C, strain KRE1 (second series), hits give low values 1.03 | S. cerevisiae deletion strains, locus YNR049C, strain mso1, hits give low values 1 | S. cerevisiae deletion strains, locus YNR052C, strain pop2, hits give low values 0.973 | S. cerevisiae deletion strains, locus YOL006C, strain TOP1, hits give low values 0.861 | S. cerevisiae deletion strains, locus YOL012C, strain htz1 1.23 | S. cerevisiae deletion strains, locus YOL147C, strain pex11, hits give low values 0.981 | S. cerevisiae deletion strains, locus YOR001W, strain rrp6, hits give low values 1 | S. cerevisiae deletion strains, locus YOR061W, strain CKA2, hits give low values 0.994 | S. cerevisiae deletion strains, locus YOR069W, strain VPS5, hits give low values 0.99 | S. cerevisiae deletion strains, locus YOR070C, strain gyp1, hits give low values 1.01 | S. cerevisiae deletion strains, locus YOR080W, strain dia2, hits give low values 1 | S. cerevisiae deletion strains, locus YOR083W, strain WHI5, hits give low values 1 | S. cerevisiae deletion strains, locus YOR106W, strain vam3, hits give low values 1.02 | S. cerevisiae deletion strains, locus YOR136W, strain idh2, hits give low values 0.98 | S. cerevisiae deletion strains, locus YOR144C, strain elg1, hits give low values 0.99 | S. cerevisiae deletion strains, locus YOR184W, strain ser1, hits give low values 1.01 | S. cerevisiae deletion strains, locus YOR231W, strain MKK1, hits give low values 0.972 | S. cerevisiae deletion strains, locus YOR265W, strain rbl2, hits give low values 1.01 | S. cerevisiae deletion strains, locus YOR270C, strain vph1, hits give low values 0.921 | S. cerevisiae deletion strains, locus YOR290C, strain snf2, hits give low values 1 | S. cerevisiae deletion strains, locus YOR316C, strain cot1, hits give low values 0.992 | S. cerevisiae deletion strains, locus YPL051W, strain arl3, hits give low values 1 | S. cerevisiae deletion strains, locus YPL078C, strain atp4, hits give low values 0.998 | S. cerevisiae deletion strains, locus YPL106C, strain sse1, hits give low values 1.02 | S. cerevisiae deletion strains, locus YPL240C, strain hsp82, hits give low values 1.01 | S. cerevisiae deletion strains, locus YPL256C, strain CLN2, hits give low values 0.986 | S. cerevisiae deletion strains, locus YPR119W, strain clb2, hits give low values 0.986 | S. cerevisiae deletion strains, locus YPR141C, strain kar3, hits give low values 0.98 | S. cerevisiae deletion strains, locus YPR163C, strain tif3, hits give low values 0.991 | S. cerevisiae deletion strains, locus YPR167C, strain met16, hits give low values 0.969 | S. cerevisiae deletion strains, strain wtn01, hits give low values 1 | S. cerevisiae strains, strain wild type, hits give low values 1
